Reference: ChEMBL document CHEMBL3988442, “University of Dundee, Small-Polar-MMV Screening Library” (2021)
For some assays here: Measured potencies and affinities stand elsewhere.

Legend:
Parameters in all cases: scale not given: direction of the effect not stated beside the values
[1] = target: Protein translocase subunit SecA (Escherichia coli (strain K12)) (UniProt P10408); experiment: Assay to Identify E. coli SecA ATPase Inhibitors; format: functional; conditions: 30 µM
[2] = target: T1, Ubiquitin-activating enzyme e1, putative (Leishmania donovani (strain BPK282A1)) (UniProt E9BSI1); experiment: Leishmania donovani Ubiquitin Activating Enzyme (LdE1); format: functional; conditions: 30 µM
T1 sequence (whole entry): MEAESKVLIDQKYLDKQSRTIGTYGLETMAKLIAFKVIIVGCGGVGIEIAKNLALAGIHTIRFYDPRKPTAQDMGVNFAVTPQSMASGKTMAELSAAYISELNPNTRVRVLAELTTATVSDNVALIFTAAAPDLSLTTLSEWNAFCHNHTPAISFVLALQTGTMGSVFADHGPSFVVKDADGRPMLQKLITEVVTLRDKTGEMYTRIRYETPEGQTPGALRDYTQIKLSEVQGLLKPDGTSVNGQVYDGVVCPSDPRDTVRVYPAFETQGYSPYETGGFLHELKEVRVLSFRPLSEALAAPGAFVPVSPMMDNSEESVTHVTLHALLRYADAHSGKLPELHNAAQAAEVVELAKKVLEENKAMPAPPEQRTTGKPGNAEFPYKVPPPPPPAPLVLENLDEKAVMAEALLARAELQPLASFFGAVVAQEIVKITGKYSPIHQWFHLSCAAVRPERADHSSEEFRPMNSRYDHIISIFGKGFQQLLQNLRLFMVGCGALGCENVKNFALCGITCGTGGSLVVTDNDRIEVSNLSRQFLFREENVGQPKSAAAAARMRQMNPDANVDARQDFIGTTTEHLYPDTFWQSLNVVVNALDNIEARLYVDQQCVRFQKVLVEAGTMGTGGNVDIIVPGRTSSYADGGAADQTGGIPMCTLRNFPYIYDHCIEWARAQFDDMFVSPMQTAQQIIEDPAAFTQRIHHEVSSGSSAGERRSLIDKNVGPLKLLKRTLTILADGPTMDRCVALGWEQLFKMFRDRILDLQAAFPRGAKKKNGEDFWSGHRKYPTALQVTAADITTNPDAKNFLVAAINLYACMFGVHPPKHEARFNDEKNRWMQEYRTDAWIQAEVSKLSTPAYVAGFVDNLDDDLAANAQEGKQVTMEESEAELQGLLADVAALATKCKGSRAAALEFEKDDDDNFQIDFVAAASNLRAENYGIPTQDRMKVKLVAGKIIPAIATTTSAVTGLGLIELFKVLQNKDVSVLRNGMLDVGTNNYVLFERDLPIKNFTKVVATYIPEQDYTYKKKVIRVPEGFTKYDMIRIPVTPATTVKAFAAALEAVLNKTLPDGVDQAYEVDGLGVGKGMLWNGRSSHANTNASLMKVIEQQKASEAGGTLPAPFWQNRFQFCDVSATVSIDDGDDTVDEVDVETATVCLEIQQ

[3] = target: AMP-activated protein kinase, AMPK (Homo sapiens) (UniProt P54646+O43741+P54619+Q9UGJ0+Q9Y478+Q13131+Q9UGI9); experiment: AMP-dependent Kinase enzyme assay. An in vitro enzyme assay that detects ADP turnover that is directly proportional to AMPK activity. This uses naive AMPK that is activated during the assay with MK-8722; format: functional; conditions: 30 µM
[4] = target: Sialic acid-binding Ig-like lectin 9 (Homo sapiens) (UniProt Q9Y336); experiment: Hs-Siglec9 ALPHAscreen SOP 20170721; conditions: 10 µM
Chain of Sialic acid-binding Ig-like lectin 9 (Homo sapiens) (Q9Y336 whole entry): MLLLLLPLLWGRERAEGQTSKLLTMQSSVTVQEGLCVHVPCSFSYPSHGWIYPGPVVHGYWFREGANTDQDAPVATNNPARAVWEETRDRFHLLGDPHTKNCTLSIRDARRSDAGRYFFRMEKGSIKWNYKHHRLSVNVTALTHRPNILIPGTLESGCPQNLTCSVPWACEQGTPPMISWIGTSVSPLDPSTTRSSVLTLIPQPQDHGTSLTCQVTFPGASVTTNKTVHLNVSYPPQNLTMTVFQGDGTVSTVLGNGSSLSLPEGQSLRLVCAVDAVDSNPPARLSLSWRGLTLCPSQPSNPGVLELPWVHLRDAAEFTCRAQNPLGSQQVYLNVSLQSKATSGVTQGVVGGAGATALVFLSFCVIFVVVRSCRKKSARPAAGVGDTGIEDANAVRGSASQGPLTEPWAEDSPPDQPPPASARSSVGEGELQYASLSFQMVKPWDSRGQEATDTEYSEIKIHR

Trypanosoma cruzi = experiment: Trypanosoma cruzi phosphomannomutase and mannose-1-phosphate guanylyltransferase assay; format: functional; conditions: 10 µM
[5] = target: T2, Arginase-2, mitochondrial (Homo sapiens) (UniProt P78540); experiment: in vitro enzyme assay to detect the production of urea directly proportional to the activity of Arginase II; format: functional; conditions: 33.3 µM; further: in the data most compounds retested in dose-response had high values
T2 sequence (whole entry): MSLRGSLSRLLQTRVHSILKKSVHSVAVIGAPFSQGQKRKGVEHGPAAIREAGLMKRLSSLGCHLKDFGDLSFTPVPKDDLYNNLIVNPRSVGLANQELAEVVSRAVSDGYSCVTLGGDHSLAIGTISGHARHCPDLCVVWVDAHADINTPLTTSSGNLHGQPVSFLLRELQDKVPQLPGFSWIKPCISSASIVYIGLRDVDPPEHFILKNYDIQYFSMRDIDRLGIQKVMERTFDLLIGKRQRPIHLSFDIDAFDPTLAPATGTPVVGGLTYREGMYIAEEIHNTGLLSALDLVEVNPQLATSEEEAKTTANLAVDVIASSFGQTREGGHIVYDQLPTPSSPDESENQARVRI

[6] = target: T3, Proteasome subunit beta (Trypanosoma cruzi) (UniProt O96673); experiment: Trypanosoma cruzi proteasome chymotrypsin-like activity (TcProtChymo) assay.; further: in the data most compounds retested in dose-response had high values; format: functional; conditions: 9.37 µM
T3 sequence (whole entry): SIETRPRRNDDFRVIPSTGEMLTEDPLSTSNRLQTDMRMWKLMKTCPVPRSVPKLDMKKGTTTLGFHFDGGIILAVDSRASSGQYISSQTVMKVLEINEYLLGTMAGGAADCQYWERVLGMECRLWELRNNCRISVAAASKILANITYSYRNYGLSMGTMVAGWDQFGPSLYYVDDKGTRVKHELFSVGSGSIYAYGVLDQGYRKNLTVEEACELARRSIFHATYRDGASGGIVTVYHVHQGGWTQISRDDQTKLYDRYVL

Homo sapiens = organism: Homo sapiens; experiment: To identify inhibition of the IFN signalling (Jak-Stat) pathway via expression of an eGFP reporter gene under the control of an IFN-stimulated response element (ISRE) containing MxA promoter.; format: functional; conditions: 30 µM
[7] = target: T4, Tyrosyl-tRNA synthetase, putative (Trypanosoma cruzi (strain CL Brener)) (UniProt Q4DSP6); experiment: Trypanosoma cruzi tyrosyl tRNA synthetase (TcYRS) _High Tyrosine SOP; format: functional; conditions: 30 µM; further: in the data most compounds retested in dose-response had high values
T4 sequence (whole entry): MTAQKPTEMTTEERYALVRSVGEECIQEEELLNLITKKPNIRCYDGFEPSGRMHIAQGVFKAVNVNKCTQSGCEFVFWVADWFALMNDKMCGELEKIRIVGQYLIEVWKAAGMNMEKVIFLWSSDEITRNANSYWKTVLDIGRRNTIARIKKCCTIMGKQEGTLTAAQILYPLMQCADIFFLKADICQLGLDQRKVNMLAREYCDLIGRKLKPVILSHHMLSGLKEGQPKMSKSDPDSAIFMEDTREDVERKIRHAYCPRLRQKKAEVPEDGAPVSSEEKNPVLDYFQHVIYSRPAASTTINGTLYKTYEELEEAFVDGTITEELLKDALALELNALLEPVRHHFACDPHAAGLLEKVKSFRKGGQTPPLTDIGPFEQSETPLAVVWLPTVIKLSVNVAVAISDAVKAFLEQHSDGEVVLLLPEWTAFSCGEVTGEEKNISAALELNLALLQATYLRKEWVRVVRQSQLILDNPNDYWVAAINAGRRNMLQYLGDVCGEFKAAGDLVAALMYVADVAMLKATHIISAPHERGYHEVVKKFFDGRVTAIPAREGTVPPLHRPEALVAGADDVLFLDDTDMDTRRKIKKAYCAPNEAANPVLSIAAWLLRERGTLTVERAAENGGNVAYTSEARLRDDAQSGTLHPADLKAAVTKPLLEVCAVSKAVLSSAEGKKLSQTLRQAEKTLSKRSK

[8] = target: T4, Tyrosyl-tRNA synthetase, putative (Trypanosoma cruzi (strain CL Brener)); experiment: Trypanosoma cruzi tyrosyl tRNA synthetase (TcYRS) SOP; format: functional; conditions: 30 µM
[9] = target: Chromo domain-containing protein 1 (Saccharomyces cerevisiae (strain ATCC 204508 / S288c) (Baker's yeast)) (UniProt P32657); experiment: ScCHD-1 Enzyme Inhibition Assay; format: functional; conditions: 30 µM; further: in the data most compounds retested in dose-response had high values
Chain of Chromo domain-containing protein 1 (Saccharomyces cerevisiae (strain ATCC 204508 / S288c) (Baker's yeast)) (P32657 whole entry, the tested form may be a part): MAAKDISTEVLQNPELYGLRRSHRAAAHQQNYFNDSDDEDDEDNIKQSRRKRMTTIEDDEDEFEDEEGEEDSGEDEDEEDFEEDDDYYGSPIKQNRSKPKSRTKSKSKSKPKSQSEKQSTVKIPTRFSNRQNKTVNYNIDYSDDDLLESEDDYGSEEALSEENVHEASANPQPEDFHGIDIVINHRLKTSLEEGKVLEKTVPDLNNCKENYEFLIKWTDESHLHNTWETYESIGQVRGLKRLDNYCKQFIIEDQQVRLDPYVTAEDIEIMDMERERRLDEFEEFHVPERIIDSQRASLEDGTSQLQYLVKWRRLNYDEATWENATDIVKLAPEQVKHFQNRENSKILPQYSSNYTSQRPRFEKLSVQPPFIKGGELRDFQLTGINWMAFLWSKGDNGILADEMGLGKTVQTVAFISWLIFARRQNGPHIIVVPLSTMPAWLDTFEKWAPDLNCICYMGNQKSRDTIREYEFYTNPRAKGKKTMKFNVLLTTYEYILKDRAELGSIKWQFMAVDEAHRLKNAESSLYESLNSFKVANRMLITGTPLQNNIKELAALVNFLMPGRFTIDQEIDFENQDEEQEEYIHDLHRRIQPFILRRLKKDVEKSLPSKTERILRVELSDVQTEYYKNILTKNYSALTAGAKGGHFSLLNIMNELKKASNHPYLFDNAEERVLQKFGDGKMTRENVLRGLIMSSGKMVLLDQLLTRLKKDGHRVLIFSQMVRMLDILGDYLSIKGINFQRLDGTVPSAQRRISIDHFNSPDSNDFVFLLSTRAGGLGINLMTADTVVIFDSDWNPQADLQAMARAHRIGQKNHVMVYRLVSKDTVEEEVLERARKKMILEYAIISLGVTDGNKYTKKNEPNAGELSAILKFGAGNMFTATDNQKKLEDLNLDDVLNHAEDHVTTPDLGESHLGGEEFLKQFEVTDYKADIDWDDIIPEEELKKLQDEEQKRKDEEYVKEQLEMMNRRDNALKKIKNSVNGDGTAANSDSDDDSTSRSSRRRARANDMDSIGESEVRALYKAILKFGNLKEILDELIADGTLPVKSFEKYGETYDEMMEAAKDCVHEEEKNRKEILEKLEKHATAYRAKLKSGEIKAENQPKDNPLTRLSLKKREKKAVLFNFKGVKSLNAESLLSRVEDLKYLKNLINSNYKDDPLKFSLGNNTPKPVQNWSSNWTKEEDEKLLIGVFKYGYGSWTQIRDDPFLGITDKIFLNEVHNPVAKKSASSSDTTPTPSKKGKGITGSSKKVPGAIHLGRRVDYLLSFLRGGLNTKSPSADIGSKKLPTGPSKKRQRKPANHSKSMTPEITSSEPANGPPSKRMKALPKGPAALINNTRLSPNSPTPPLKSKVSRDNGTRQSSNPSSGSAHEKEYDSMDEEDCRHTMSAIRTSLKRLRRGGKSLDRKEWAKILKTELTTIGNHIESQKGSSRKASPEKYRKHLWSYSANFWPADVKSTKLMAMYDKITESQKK

Chain of Protein translocase subunit SecA (Escherichia coli (strain K12)) (P10408 whole entry): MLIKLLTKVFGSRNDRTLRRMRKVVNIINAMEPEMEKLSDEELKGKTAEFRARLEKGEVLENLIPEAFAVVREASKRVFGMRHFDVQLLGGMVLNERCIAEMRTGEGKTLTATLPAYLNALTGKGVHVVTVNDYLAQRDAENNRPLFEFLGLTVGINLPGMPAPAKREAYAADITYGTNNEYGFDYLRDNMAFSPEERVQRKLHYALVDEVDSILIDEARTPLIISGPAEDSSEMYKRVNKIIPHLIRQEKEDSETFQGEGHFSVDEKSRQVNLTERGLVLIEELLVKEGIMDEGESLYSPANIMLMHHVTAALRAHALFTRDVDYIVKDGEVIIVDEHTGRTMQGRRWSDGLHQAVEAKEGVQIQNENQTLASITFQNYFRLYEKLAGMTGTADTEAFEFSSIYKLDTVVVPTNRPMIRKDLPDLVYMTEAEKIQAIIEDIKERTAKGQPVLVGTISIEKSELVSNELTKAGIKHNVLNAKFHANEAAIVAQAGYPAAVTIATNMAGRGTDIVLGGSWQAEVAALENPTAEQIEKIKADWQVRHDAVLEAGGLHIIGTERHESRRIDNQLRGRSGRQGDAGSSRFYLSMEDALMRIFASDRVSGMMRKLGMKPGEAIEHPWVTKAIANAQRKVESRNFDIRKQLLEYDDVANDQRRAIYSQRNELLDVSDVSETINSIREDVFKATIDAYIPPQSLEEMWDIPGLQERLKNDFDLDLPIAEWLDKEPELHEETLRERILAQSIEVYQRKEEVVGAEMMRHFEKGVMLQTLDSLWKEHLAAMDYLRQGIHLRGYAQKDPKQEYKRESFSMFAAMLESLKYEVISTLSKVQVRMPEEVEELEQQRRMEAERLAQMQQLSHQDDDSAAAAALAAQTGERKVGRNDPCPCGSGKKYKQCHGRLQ

SMILES	Percent Effect [1] [%]	Percent Effect [2] [%]	Percent Effect [3] [%]	Percent Effect [4] [%]	Percent Effect (Trypanosoma cruzi) [%]	Percent Effect [5] [%]	Percent Effect [6] [%]	Percent Effect (Homo sapiens) [%]	Percent Effect [7] [%]	Percent Effect [8] [%]	Percent Effect [9] [%]
O=C(c1cnc(COc2ccccc2)nc1O)N1CCOCC1	-3.01	4.17	-4.14	-9.54	-1.07	-0.442	8.77	16.1	2.1	2.56	-1.09
Cc1ncnc2c1CCN(Cc1ccccn1)CC2	-2.86	-2.74	-0.577	1.97	-3.57	-0.798	1.46	-16.5	3.12	-1.24	5.72
O=C(CSc1ncccn1)N1C[C@H]2CC[C@@H]1CN(Cc1ccncc1)C2	-4.87	11	-5.51	21	6.46	8.64	12.9	-3.77	5.38	7.5	-3.96
CC(C)C(C(=O)N1CCCN(Cc2cnn(C)c2)CC1)n1cncn1 (configuration not stated)	-1.34	0	2.52	2.77	-5.8	2.76	7.82	-12.4	1.07	-1.24	2.06
CC(NC(=O)CSCC#N)c1ccccc1 (configuration not stated)	-1.5	28.9	-6.37	-7.6	5.51	0	15	5.31	7.39	23.5	-11.2
CNC(=O)C1(CCCc2ccncc2)CCCN1 (configuration not stated)	-0.846	12.2	14.6	0.634	-2.96	-2.09	12.3	1.56	7.53	22.1	-10.5
CN1CCC(Oc2ccc(NC(=O)c3cccc(Cl)c3)cc2)CC1	-5.92	0	6.08	4.72	3.05	19.3	10.2	12.9	-5.38	1.24	-3.75
CCn1nc(C)c2ncnc(NCCCN3CCOCC3)c21	-5.99	9.33	-3.7	9.5	0.786	-2.64	12.2	-4.74	5.29	12.8	-10.7
Cc1nc(C2CCCCN2C(=O)c2ccccc2)ncc1C(=O)N(C)C (configuration not stated)	0.833	-5.33	7.56	0.633	-1.97	4.89	0.0881	10.8	1.06	1.28	0.34
O=C(CCc1ccccc1)Nc1ncccc1OC(F)F	-2.62	6.94	-0.321	-1.86	-3.4	-0.883	13.5	-3.51	1.05	0	-2.3
CCCOc1cccc(CNC(=O)CN2CCN(C)CC2C)c1 (configuration not stated)	-1.3	13.5	-7.22	15	1.02	-6.47	1.98	14.1	3.96	15.8	-9.26
CCCS(=O)(=O)N1CCC2(CN(c3cnn(C)c3)C(=O)CN2C)C1 (configuration not stated)	1.02	10.8	5.11	-11.2	-4.69	0.833	20.4	6.16	6.93	8.54	1.55
Cc1cc(CNc2ccc(C(=O)N3CCCC(C)C3)cc2C)no1 (configuration not stated)	-4.07	10.4	0.477	-5.45	-6.18	-1.42	3.72	37.9	5.83	14.6	-5.48
c1cnc(NCc2ncn3c2CN(Cc2cccnc2)CCC3)nc1	-0.478	2.7	0.693	-4.85	-2.15	1.25	8.03	2.98	8.91	8.54	-0.718
Cc1ccc(CN2CCCn3nnc(COCC4CC4)c3C2)s1	0.823	16	9.89	-6.88	-2.76	-11	6.96	12.7	5.32	11.5	-3.12
COCC1CCN(C(=O)c2cccc(S(=O)(=O)NC3CCCC3)c2)C1 (configuration not stated)	1.68	16.2	-0.427	10.5	1.66	10.2	17.4	13.5	5.38	21	-13.4
CCCc1n[nH]c(C2CN(CCn3cccn3)CCO2)n1 (configuration not stated)	-6.25	-4.17	-1.07	-3.33	2.04	2.21	11.9	-12.6	2.1	0	-1.2
CC(C)c1nc(C2CCCN2Cc2ccccc2C#N)no1 (configuration not stated)	-1.53	-13	-3.89	11.4	5.24	1.07	-4.22	5.77	5.83	12.2	73.9
Cc1cc(CN2CCCC(C)(CO)C2)ccc1F (configuration not stated)	0.156	5.41	-7.31	1.4	2.05	12.2	0.0858	5.91	-1.07	3.7	-7.89
Cc1nsc(NC(=O)N2CCC(C(C)(C)O)CC2)n1	1.56	5.41	-3.48	-1.81	-8.11	1.74	14.2	5.12	1.07	6.17	-3.72
O=C(NCCN1CCOCC1)NCC(O)c1cccc(F)c1 (configuration not stated)	-4.85	16.2	-10.5	13.6	5.75	-6.01	4.68	10.8	5.42	11.1	-10.8
O=c1[nH]c(CCN2CCCC(Cn3cncn3)C2)nc2ccccc12 (configuration not stated)	-4.26	13.5	0.62	16.8	6.78	0.924	2.33	14.5	4.95	11	-3.63
